Compound activity: PubChem, Broad Institute
C diff growth: blocks growth of Clostridium difficile. Clostridium difficile clinical isolate growth, OD600, 24 h; stronger effect = lower value. hit rate 0.25% among 86,000. growth activity, negative = inhibition, % at 16 µg/mL (by protocol). AID 1259249;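 active = mean growth activity at or below -80% and every replicate also at or below -80%; inconclusive = mean at or below -80% but some replicate above -80%; inactive = mean growth activity above -80%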
T cruzi growth-1: inhibitors of T. cruzi proliferation; T. cruzi beta-gal in NIH3T3, GalScreen luminescence, 90 h; inhibition, % at 8.34 µM; AID 624255; hit rate 5.9% among 77,000;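 active = mean inhibition above about 93%, with at least 55% of replicates each passing it, limit read from the data, passing the limit was not always enough; inconclusive = only one of those two conditions holds; inactive = neither condition holds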
Pf Dd2 growth: P. falciparum Dd2 growth inhibition; AID 1159554; hit rate 2.3% among 94,000; activity change, % at 10 µM; SYBR Green, 72 h; stronger effect = lower value; in the data active = activity change below about -80%; inconclusive = no clear call, values can overlap the other calls
T cruzi growth-2: inhibitors of T. cruzi proliferation; shares compounds with T cruzi growth-1; T. cruzi beta-gal in NIH3T3, GalScreen luminescence, 90 h; inhibition, % at 8.35 µM; hit rate 72% among 5,600;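 active = mean replicate inhibition above about 95% and at least 55% of replicates individually reaching it, limit read from the data; inconclusive = only one of the two criteria is met; inactive = neither criterion is met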
T cruzi growth-3: Trypanosoma cruzi proliferation inhibition; T. cruzi beta-gal in NIH3T3, GalScreen luminescence, 90 h; inhibition, % at 2.09 µM; hit rate 21% among 5,600; shares compounds with T cruzi growth-1;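 active = mean inhibition above about 95%, with at least 55% of replicates also reaching it, limit read from the data; inconclusive = meets just one of the two conditions; inactive = meets neither condition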
NIH3T3 tox: NIH/3T3 (mouse) viability loss; AID 651742; hit rate 14% among 5,600; cytotoxicity (signal decrease), % at 8.35 µM; NIH/3T3 viability, CellTiter-Glo ATP luminescence, 90 h; shares compounds with T cruzi growth-1;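 active = mean signal decrease across replicates above about 35% based on untreated-well scatter, with enough replicates individually passing, limit read from the data; inconclusive = no rule stated though some were filed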
3T3 cytotox 2: NIH/3T3 (mouse) viability loss; shares compounds with T cruzi growth-1; NIH/3T3 viability, CellTiter-Glo ATP luminescence, 90 h; inhibition, % at 24.9 µM; hit rate 56% among 5,600; AID 651744;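 active = mean loss of cell viability signal at or above a set limit, and enough replicates individually reaching it; inconclusive = meets only the mean limit or only the replicate share; inactive = meets neither condition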
Of the large screens only hits and unclear results are named; the others gave an inactive call (follow-up assays come after a bar, where shown). This is a sample that favours compounds with a hit; in the whole collection about 6.7% have one here.

O=C(C[C@H]1C=C[C@H](NC(=O)CN2CCOCC2)[C@H](CO)O1)NCc1cccc(F)c1	none (no result: C diff growth)
Cc1noc(C)c1NC(=O)Nc1ccc2c(c1)C(=O)N([C@H](C)CO)C[C@H](C)[C@@H](CN(C)Cc1ccc(Cl)c(Cl)c1)OCCCC[C@H](C)O2	none
O=C(c1ccc(F)cc1)N1CCCCN2[C@H](C1)[C@@H](c1ccc(-c3ccc(F)cc3)cc1)[C@@H]2CO	T cruzi growth-1 97.7 | T cruzi growth-2 103.0 | T cruzi growth-3 inactive | NIH3T3 tox 42.5 | 3T3 cytotox 2 103.2
COc1ccccc1-c1ccc2c(c1)O[C@@H](CN(C)S(=O)(=O)c1ccc(C)cc1)[C@H](C)CN([C@H](C)CO)S2(=O)=O	T cruzi growth-1 127, Pf Dd2 growth -84 | T cruzi growth-2 105 | T cruzi growth-3 103 | NIH3T3 tox inactive | 3T3 cytotox 2 45
C[C@@H]1CN([C@@H](C)CO)C(=O)c2cc(NS(=O)(=O)c3ccc(Cl)cc3)ccc2O[C@H]1CN(C)Cc1ccccc1	none
C[C@H](CO)N1C[C@H](C)[C@H](CN(C)S(=O)(=O)c2cccs2)OCCCC[C@H](C)Oc2ccc(NC(=O)Nc3ccc4c(c3)OCO4)cc2C1=O	T cruzi growth-1 86 | T cruzi growth-2 106 | T cruzi growth-3 inactive | NIH3T3 tox inactive | 3T3 cytotox 2 27
Cc1ccc(S(=O)(=O)Nc2ccc3c(c2)C(=O)N([C@H](C)CO)C[C@@H](C)[C@@H](CN(C)C(=O)Nc2cccc4ccccc24)OCCCC[C@@H](C)O3)cc1	T cruzi growth-1 108.4, Pf Dd2 growth -86.1 | T cruzi growth-2 101.9 | T cruzi growth-3 101.9 | NIH3T3 tox inactive | 3T3 cytotox 2 inactive
COCC(=O)N1[C@@H](C#N)[C@@H](c2ccccc2-c2cccc(OC)c2)[C@@H]1CO	none (no result: T cruzi growth-1)
C[C@@H]1CCCCO[C@@H](CN(C)C(=O)Cc2ccccc2)[C@@H](C)CN([C@@H](C)CO)C(=O)c2cc(NS(=O)(=O)c3ccc(F)cc3)ccc2O1	none
COc1ccc(C#Cc2cnc3c(c2)C(=O)N([C@@H](C)CO)C[C@H](C)[C@@H](CN(C)C(=O)c2ccccc2F)O3)cc1	T cruzi growth-1 113.3 | T cruzi growth-2 98.1 | T cruzi growth-3 inactive | NIH3T3 tox inactive | 3T3 cytotox 2 inactive
O=C(Nc1ccccc1F)N1CCCCN2[C@@H](CO)[C@H](c3ccc(C#Cc4cccnc4)cc3)[C@@H]2C1	T cruzi growth-1 122 | T cruzi growth-2 106 | T cruzi growth-3 inactive | NIH3T3 tox inactive | 3T3 cytotox 2 38
C[C@H]1CN([C@@H](C)CO)C(=O)c2ccccc2-c2ccccc2CO[C@@H]1CN(C)C(=O)Nc1ccnc(N2CCOCC2)c1	T cruzi growth-1 108 | T cruzi growth-2 101 | T cruzi growth-3 inconclusive | NIH3T3 tox inactive | 3T3 cytotox 2 inactive
CNC[C@H]1OCc2cnnn2CCCC(=O)N([C@@H](C)CO)C[C@@H]1C	none
C[C@@H]1CN([C@H](C)CO)C(=O)Cc2cc(NC(=O)Cc3ccccc3)ccc2O[C@@H]1CN(C)Cc1ccc(Cl)c(Cl)c1	none
COc1ccc(-c2ccc3c(c2)[C@@H]2[C@@H](CCN2C(=O)CN2CCOCC2)[C@@H](CO)N3)cc1	none
C[C@H]1CN([C@@H](C)CO)S(=O)(=O)c2ccc(C#CC3CC3)cc2O[C@H]1CN(C)CC1CC1	none (no result: C diff growth)
COCC(=O)N1CCC2(CC1)CN(Cc1ccccc1Cl)[C@@H](CO)c1c2c2ccc(OC)cc2n1C	none (no result: C diff growth, T cruzi growth-1)
Cc1ccc(S(=O)(=O)N2CC[C@@H]3[C@@H](CO)N(C)c4ccc(-c5ccccc5F)cc4[C@@H]32)cc1	none
COc1ccc2c3c(n(C)c2c1)[C@H](CO)NCC31CCN(Cc2ccccc2F)CC1	Pf Dd2 growth inconclusive (no result: T cruzi growth-1)
O=C(Nc1ccccc1)N1C[C@@H]2[C@H](c3ccccc31)[C@@H](CO)N2CC1CCCC1	none
O=C(NCC1CC1)[C@@H]1[C@@H](CO)[C@@H]2Cn3c(ccc(C4=CCCC4)c3=O)[C@@H]2N1Cc1ccccc1F	none (no result: Pf Dd2 growth)
C[C@H]1CN([C@@H](C)CO)S(=O)(=O)c2ccc(C#CC3CC3)cc2O[C@@H]1CN(C)Cc1ccccc1F	T cruzi growth-1 112 | T cruzi growth-2 97 | T cruzi growth-3 117 | NIH3T3 tox inactive | 3T3 cytotox 2 104
C[C@@H]1CN([C@@H](C)CO)C(=O)c2cc(NC(=O)c3ccncc3)ccc2O[C@@H]1CN(C)Cc1ccc(-c2ccccc2)cc1	none (no result: T cruzi growth-1)
C[C@@H]1CN([C@H](C)CO)S(=O)(=O)c2ccc(C#CC3CCCC3)cc2O[C@@H]1CN(C)S(C)(=O)=O	none (no result: C diff growth)
CO[C@H](CN(C)Cc1ccc2c(c1)OCO2)[C@@H](C)CN(C(=O)Nc1ccc(F)cc1)[C@@H](C)CO	none (no result: C diff growth)
CN1CCN(C(=O)C[C@@H]2C=C[C@@H](NC(=O)Nc3ccccc3F)[C@@H](CO)O2)CC1	none (no result: C diff growth)
Cc1ccc(S(=O)(=O)Nc2ccc3c(c2)C(=O)N([C@@H](C)CO)C[C@@H](C)[C@@H](CN(C)S(=O)(=O)c2c(C)noc2C)OCCCC[C@@H](C)O3)cc1	T cruzi growth-1 98 | T cruzi growth-2 107 | T cruzi growth-3 inactive | NIH3T3 tox inactive | 3T3 cytotox 2 inactive
C[C@@H]1CN([C@@H](C)CO)C(=O)c2cc(NC(=O)CCCN(C)C)ccc2O[C@H]1CN(C)S(C)(=O)=O	none
CC(C)NC(=O)N(C)C[C@@H]1Oc2ccc(NC(=O)Nc3ccc4c(c3)OCO4)cc2CC(=O)N([C@H](C)CO)C[C@H]1C	none
CCC(=O)Nc1ccc2c(c1)C(=O)N(C)[C@@H]1CC[C@@H](CC(=O)N3CCc4ccccc4C3)O[C@H]1CO2	none
C[C@H](CO)N1C[C@H](C)[C@H](CN(C)Cc2ccc3cccnc3c2)OCc2cnnn2CCCC1=O	T cruzi growth-1 110.6 | T cruzi growth-2 inactive | T cruzi growth-3 inactive | NIH3T3 tox inactive | 3T3 cytotox 2 inactive
CCCNC(=O)C[C@H]1CC[C@H]2[C@@H](COC[C@H](O)CN2C(=O)C2CCOCC2)O1	none (no result: C diff growth)
CCNC(=O)C[C@H]1CC[C@@H]2[C@H](COc3ccc(NC(=O)C4CCOCC4)cc3C(=O)N2C)O1	none
CO[C@@H]1CN(C)C(=O)c2ccc(NC(=O)C3CCC3)cc2OC[C@@H](C)N(Cc2cccnc2)C[C@@H]1C	none (no result: C diff growth, Pf Dd2 growth)
C[C@H](CO)N1C[C@H](C)[C@H](CN(C)Cc2ccncc2)Oc2cc(-c3cccnc3)ccc2S1(=O)=O	none
